For test [1], the system named is TRPC4 beta (transient receptor potential cation channel C4), mouse. The experiment in a line: TRPC4 cation channel opening, retest – cell-based, Fluo4 calcium, HEK293 TRPC4beta/mu-opioid, duplicates, 10 µM, confirmation (AID 2426;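 active = fluorescence ratio normalized to control raised more than 50% in primary screen plus both repeat runs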;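 as to activation: percent rise of integrated ratio over buffer wells lacking compound which define 0%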). As to conditions: Fluo4 calcium fluorescence, at 10 µM; active compounds read high.
The test system of test [2] is transient receptor potential cation channel C4 beta (TRPC4), mouse. The experiment in a line: TRPC4 cation channel opening, second retest – cell-based, second round, Fluo4, HEK293 TRPC4beta/mu-opioid, 1 µM, confirmation (AID 2461).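 As to activation: 0% = wells without test compound as baseline of integrated fluorescence ratio.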 As to conditions: Fluo4 calcium fluorescence, at 1 µM; active compounds read high.
Test [3] concerns TRPC4 (transient receptor potential cation channel C4 beta), mouse. The experiment in a line: potentiation of DAMGO EC20 TRPC4 response – cell-based, second round, Fluo-4, HEK293 TRPC4beta/mu-opioid, 1 µM, confirmation (AID 2554;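 active = primary screen hit whose fluorescence ratio, in both repeats, exceeds the weak agonist control mean by 3 SD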). Particulars: DAMGO EC20, Fluo-4 calcium flux, at 1 µM; active compounds read high. Background: Calcium flux is commonly read through the fluorescence of an indicator in the cells.

Test [4] deals with TRPC4 beta (transient receptor potential cation channel C4), mouse. The experiment in a line: potentiation of DAMGO EC20 TRPC4 response – cell-based, Fluo-4, HEK293 TRPC4beta/mu-opioid, confirmation (AID 2555;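 active = primary screen hit whose calcium fluorescence ratio, in both repeats, exceeds the weak agonist control mean by 3 SD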). Particulars: DAMGO EC20, Fluo-4 calcium flux, at 10 µM; active compounds read high.
Test [5] has as its target Short transient receptor potential channel 4 (Mus musculus) (UniProt Q9QUQ5). The experiment in a line: blockers of DAMGO-evoked TRPC4 calcium flux – cell-based, Fluo4, HEK293 TRPC4beta/mu-opioid, confirmation (AID 2636;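 active = calcium signal cut by more than 3 SD below the full-agonist control yet still positive, in both repeats and the earlier primary screen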). As to conditions: at 10 µM; active compounds read high.
Test [6] has the same target. The experiment in a line: blockers of DAMGO-evoked TRPC4 calcium flux – cell-based, second round, Fluo4, HEK293 TRPC4beta/mu-opioid, 1 µM, confirmation (AID 2637;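 active = calcium signal ratio cut to more than 3 SD under the fully stimulated control mean yet still positive, in both repeats and the primary screen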). Particulars: at 1 µM; active compounds read high.
Test [7] has the same target. The experiment in a line: potentiation of DAMGO-evoked TRPC4 calcium signal – cell-based, HEK293 TRPC4/mu-opioid, Fluo-4 calcium, EC20 DAMGO, dose response (AID 434941;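 active = earlier screen potentiator hit that boosts the TRPC4 ion channel at some dose, with a dose response; inactive = no potentiation, no dose response, or not a prior hit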;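 also: calcium entry triggered by an EC20 dose of DAMGO at the co-expressed mu-opioid receptor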).
Test [8] shares this target. The experiment in a line: block of DAMGO-driven TRPC4 calcium entry – cell-based, HEK293 TRPC4/mu-opioid, Fluo-4 calcium, dose response (AID 434942;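 active = primary screen inhibitor hit that blocks the TRPC4 channel at some tested dose, yielding a dose curve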).
The target of test [9] is Short transient receptor potential channel 6 (Mus musculus) (UniProt Q61143). The experiment in a line: TRPC6 blockade by TRPC4 inhibitor hits – cell-based, HEK293, membrane potential dye, duplicate, selectivity assay for TRPC4 inhibitor project, confirmation (AID 434948;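 active = active in primary screen and both duplicates, each dropping signal beyond three positive-control SD with fluorescence still positive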). Particulars: HEK293 TRPC6, membrane potential dye fluorescence, at 10 µM; inhibition: active compounds read high, stimulated with maximal-effect acetylcholine unless noted; outcome: stimulated with maximal-effect acetylcholine unless noted.
Short transient receptor potential channel 6 (Mus musculus), sequence (Q61143 whole entry, looked up): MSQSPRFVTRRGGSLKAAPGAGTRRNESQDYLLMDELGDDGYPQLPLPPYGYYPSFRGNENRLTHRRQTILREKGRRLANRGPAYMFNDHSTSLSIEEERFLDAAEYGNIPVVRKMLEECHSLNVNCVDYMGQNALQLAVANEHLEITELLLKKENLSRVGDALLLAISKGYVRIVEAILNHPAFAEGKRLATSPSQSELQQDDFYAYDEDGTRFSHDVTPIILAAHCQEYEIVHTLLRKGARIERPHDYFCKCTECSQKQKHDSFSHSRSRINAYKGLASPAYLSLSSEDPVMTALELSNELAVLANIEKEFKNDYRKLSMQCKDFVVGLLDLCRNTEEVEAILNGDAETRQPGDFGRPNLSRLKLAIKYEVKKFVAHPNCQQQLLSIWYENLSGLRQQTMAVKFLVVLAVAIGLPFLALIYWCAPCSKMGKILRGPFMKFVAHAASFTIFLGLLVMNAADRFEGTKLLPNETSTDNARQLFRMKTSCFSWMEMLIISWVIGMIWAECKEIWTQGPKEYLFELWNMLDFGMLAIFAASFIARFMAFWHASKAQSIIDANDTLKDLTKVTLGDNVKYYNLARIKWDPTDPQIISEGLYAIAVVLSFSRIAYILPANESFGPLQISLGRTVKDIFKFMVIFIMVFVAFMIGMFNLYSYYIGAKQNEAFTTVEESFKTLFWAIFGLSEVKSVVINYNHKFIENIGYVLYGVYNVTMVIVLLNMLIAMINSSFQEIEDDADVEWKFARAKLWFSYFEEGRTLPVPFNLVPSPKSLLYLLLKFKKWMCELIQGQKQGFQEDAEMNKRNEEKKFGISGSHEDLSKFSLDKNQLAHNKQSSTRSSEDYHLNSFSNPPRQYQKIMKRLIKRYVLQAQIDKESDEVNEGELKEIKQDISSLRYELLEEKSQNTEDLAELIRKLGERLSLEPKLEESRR

The target is the same in test [10]. The experiment in a line: TRPC6 opening by TRPC4 activator hits – cell-based, HEK293, membrane potential dye, duplicate, selectivity assay for TRPC4 activator project, confirmation (AID 434950;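 active = membrane potential signal rise above negative control mean plus 3 SD in both duplicates, also active in the earlier TRPC4 screen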;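 as to activation: 0% = buffer only wells and 100% = acetylcholine maximal-effect wells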). As to conditions: HEK293 TRPC6, membrane potential fluorescence, at 10 µM; activation: active compounds read high; outcome: activation.
Test [11] shares this target. The experiment in a line: positive modulators of mouse TRPC6 channel – HEK293 cells, membrane potential dye, duplicate, selectivity assay for TRPC4 potentiator project, confirmation (AID 434952;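 active = compound raising the membrane signal above positive-control mean plus 3 SD in both repeats, and a primary screen hit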). As to conditions: HEK293 TRPC6, membrane potential dye fluorescence, at 10 µM; maximal acetylcholine added after compound unless noted.
Test [12] has as its target Short transient receptor potential channel 4 (Mus musculus) (UniProt Q9QUQ5). The experiment in a line: calcium flux activators in TRPC4/5HT1a cells, counter-screen for TRPC4 activator project, cell-based, second counter screen, HEK293 TRPC4/5HT1a, Fluo-4 (AID 434977;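 active = calcium signal rise above buffer-control mean plus 5 SD in both duplicates, and also a hit in the primary screen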;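 as to activation: plate controls were assay buffer for no effect and maximal serotonin response for full effect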). Particulars: Fluo-4 calcium flux, at 10 µM; active compounds read high.
A short description of test [13]: serotonin-gated TRPC4 signal block – cell-based, second counter screen, HEK293 TRPC4/5HT1a, Fluo-4, counter-screen for TRPC4 inhibitor project, confirmation (AID 434978;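 active = primary screen active whose calcium signal fell more than 3 SD beyond the full-serotonin control mean in both duplicate plates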;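 also: serotonin given first at submaximal then at maximal dose after compound preincubation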). Particulars: Fluo-4 calcium flux, at 10 µM; inhibition: active compounds read high, serotonin added to trigger calcium flux unless noted; outcome: serotonin added to trigger calcium flux unless noted. Background: Counterscreens check selectivity or assay interference.

For test [14], the system named is TRPC4 (mouse), co-expressed with 5HT1a in HEK293. The experiment in a line: enhancement of serotonin-evoked TRPC4 response – cell-based, second counter screen, HEK293 TRPC4/5HT1a, Fluo-4, counter-screen for TRPC4 potentiator project, confirmation (AID 434979;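 active = signal rise over 3 SD above mean of control wells given weak agonist, in both repeats and first screen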). Particulars: Fluo-4 calcium flux, at 10 µM; outcome: serotonin added at its EC20 dose unless noted; potentiation: active compounds read high, serotonin added at its EC20 dose unless noted.

Test [15] in a line: nonspecific calcium rise without TRPC4 – cell-based, HEK293 mu-opioid receptor line, counter-screen for TRPC4 activator project, confirmation (AID 449723;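 active = hit in primary screen, with calcium signal over 5 SD above buffer well mean in both duplicates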;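 also: counter screen cells carry the mu-opioid receptor alone and lack TRPC4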). As to conditions: HEK293 mu-opioid cells, Fluo-4 calcium fluorescence, at 10 µM; active compounds read high.
Test [16] can be described thus: nonspecific potentiation of DAMGO calcium response – cell-based, HEK293 mu-opioid receptor line, counter-screen for TRPC4 allosteric potentiator project, confirmation (AID 449724;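 active = calcium signal rise more than 3 SD above the low-dose agonist control mean, in both duplicate plates and the primary screen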;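 also: HEK293 cells carrying mu-opioid receptor only with no TRPC4 channel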). As to conditions: HEK293 mu-opioid receptor cells, Fluo-4 calcium flux, at 10 µM; compound added before EC20 DAMGO stimulus unless noted.

Data on 16 compounds can be found in PubChem BioAssay.

For some of these results: Measured potencies and affinities stand elsewhere. Calls of active or inactive are those of the source.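 The calls were made as follows, unless noted: active = primary screen active and over 50% activation in each of two duplicate runs; inactive = the rest.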

Short transient receptor potential channel 4 (Mus musculus), sequence (Q9QUQ5 whole entry, looked up): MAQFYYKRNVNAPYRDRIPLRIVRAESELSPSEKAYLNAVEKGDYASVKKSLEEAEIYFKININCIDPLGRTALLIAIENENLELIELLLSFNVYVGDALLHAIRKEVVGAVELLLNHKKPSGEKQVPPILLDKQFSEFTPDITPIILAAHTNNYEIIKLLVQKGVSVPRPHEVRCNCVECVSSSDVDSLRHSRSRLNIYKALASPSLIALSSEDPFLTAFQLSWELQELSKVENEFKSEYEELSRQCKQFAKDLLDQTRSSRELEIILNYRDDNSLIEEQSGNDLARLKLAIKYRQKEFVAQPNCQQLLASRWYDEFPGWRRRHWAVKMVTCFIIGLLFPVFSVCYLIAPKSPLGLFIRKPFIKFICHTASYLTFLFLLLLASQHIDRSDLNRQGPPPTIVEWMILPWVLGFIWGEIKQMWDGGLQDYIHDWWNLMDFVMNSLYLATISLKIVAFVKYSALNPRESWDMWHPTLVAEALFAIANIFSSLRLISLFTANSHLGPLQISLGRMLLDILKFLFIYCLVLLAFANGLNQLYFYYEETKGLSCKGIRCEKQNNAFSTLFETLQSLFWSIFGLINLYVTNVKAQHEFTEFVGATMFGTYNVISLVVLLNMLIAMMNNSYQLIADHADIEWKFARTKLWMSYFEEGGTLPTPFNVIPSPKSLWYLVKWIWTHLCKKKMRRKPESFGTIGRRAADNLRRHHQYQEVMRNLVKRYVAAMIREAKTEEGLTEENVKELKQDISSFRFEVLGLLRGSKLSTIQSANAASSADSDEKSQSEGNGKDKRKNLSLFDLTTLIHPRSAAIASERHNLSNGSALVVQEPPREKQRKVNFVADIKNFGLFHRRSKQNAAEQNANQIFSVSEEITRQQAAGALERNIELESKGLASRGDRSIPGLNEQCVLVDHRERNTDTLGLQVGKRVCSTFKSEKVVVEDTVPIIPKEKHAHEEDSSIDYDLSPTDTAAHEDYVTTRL

Take `CN(C)C1(CNC(=O)c2ccc(Cl)c(S(=O)(=O)NCc3ccco3)c2)CCCCC1`: the outcome in [1], in test [3], in test [4], in [5], in test [6] and in [7] was inactive. For the same compound, the result in [8], in test [9], in test [11], in test [12], in test [13] and in [14] was inactive. The result in [15] and in test [16] was inactive. Moreover, the activation in [2] was 71% (active); in test [10], 36% (active).

`COc1cc(C)c(CNCCc2c[nH]c3ccccc23)cc1C`: the activation is 165% (active) in [1], 54.5% (active) in [10], 74.2% (active) in [12] and 12.8% (active) in test [15]. The result in test [2], in [3], in [4], in test [5], in test [6] and in test [7] was inactive. In addition, the outcome in [8], in [9], in test [11], in test [13], in [14] and in test [16] was inactive.

For the compound `COc1ccc(C(=O)C2CCCN(C3CSCCSC3)C2)cc1OC` (stereo unspecified), the activation in test [1] was 166% (active); in [2] it was 86% (active); in test [10], 33.5% (active); in [12], 87.7% (active). Further, the result in [3], in test [4], in test [5], in test [6], in [7] and in test [8] was inactive. The compound was classed as inactive in [9], in [11], in [13], in [14], in [15] and in test [16].

`CN(C)C=C1C(=O)N(C2CCCCC2)C(=O)N(C2CCCCC2)C1=O`: the activation in [1] was 83% (active); in [12], 124% (active); in test [15] it was 39.4% (active). The result in test [2], in test [3], in test [4], in [5], in test [6] and in test [7] was inactive. Also, the result in [8] and in [10] was inactive. Besides, the outcome in test [9], in test [11], in test [13], in [14] and in test [16] was “inactive [setting not given]” each time.

Regarding `COc1ccc(C(CNC(=O)CCc2ccsc2)N(C)C)cc1` (stereo unspecified), the activation is 67% (active) in test [1], 129% (active) in test [2] and 45.5% (active) in test [10]. Also, the result in [3], in test [4], in test [5], in [6], in test [7] and in [8] was inactive. The call in [9], in test [11], in test [12], in test [13], in test [14] and in test [15] was inactive. Moreover, in test [16], the result was inactive.

Consider `CC(N)Cc1c[nH]c2cc3c(cc12)OCCO3` (stereo unspecified), for which the activation in [1] was 195% (active); in test [2] it was 60% (active); in [12] it was 107% (active). Further, the outcome in test [3], in [4], in test [5], in [6], in test [7] and in [8] was inactive. In addition, the result in [10] and in test [15] was inactive. For the same compound, the outcome in [9], in [11], in test [13], in test [14] and in test [16] was “inactive [setting not given]” throughout.

Regarding `Cn1cc[n+](C)c1P(=S)(c1ccccc1)c1ccccc1`, the outcome in test [1], in test [2], in test [3], in [4], in [5] and in [6] was inactive. In addition, the result in test [7], in test [8], in test [9], in test [10], in [11] and in [12] was inactive. The outcome in [13], in test [14], in test [15] and in test [16] was inactive.

On to `C[C@H]1OC[C@@H](C[N+](C)(C)C)O1`, for which the activation in [1] was 152% (active); in test [2], 99% (active); in [10], 96% (active); in test [12], 85% (active); in test [15], 87.7% (active). The outcome in test [3], in test [4], in test [5], in test [6], in [7] and in test [8] was inactive. Also, the compound was classed as inactive in [9], in test [11], in test [13], in [14] and in test [16].

Consider `Cc1ccc(NC(=S)NCCc2cnc[nH]2)cc1C`, for which the results for the activation in [1], in [2] and in [12] were 199% (active), 106% (active) and 85% (active), respectively. The outcome in test [3], in test [4], in [5], in [6], in [7] and in test [8] was inactive. Also, the result in test [9], in test [10], in test [11], in test [13], in test [14] and in test [15] was inactive. Besides, the outcome in test [16] was inactive.

For the compound `CCN(CC)c1ccc(/C=C/[N+](=O)[O-])cc1`, the activation in [1] is 96% (active); in test [10], 906% (active); in test [12], 67.9% (active); in test [15], 113% (active). Also, the outcome in test [2], in test [3], in [4], in test [5], in [6] and in test [7] was inactive. Also, the outcome in [8], in test [9], in test [11], in test [13], in test [14] and in [16] was inactive.

On to `CC[C@@H](CO)NC(=O)[C@@H]1C=C2c3cccc4c3c(cn4C)C[C@H]2N(C)C1`, for which the figures for the activation in test [1], in test [2] and in [12] were 107% (active), 57% (active) and 147% (active), respectively. Also, the outcome in test [3], in test [4], in [5], in test [6], in [7] and in test [8] was inactive. The compound was called inactive in [10] and in [15]. For the same compound, the outcome in test [9], in test [11], in [13], in test [14] and in [16] was “inactive [setting not given]” throughout.

As for `COc1ccc2c(c1O)C13CCN(C)C(C2)C1CCC(=O)C3` (stereo unspecified), the activation in test [1] is 82% (active); in test [2], 96% (active); in test [10] it was 27.5% (active). For the same compound, the outcome in [3], in test [4], in test [5], in test [6], in test [7] and in [8] was inactive. The outcome in test [12] and in test [15] was inactive. Besides, the outcome in [9], in test [11], in test [13], in test [14] and in test [16] was “inactive [setting not given]” each time.

For the compound `Cc1nc2ccccn2c1P(=S)(N1CCCCC1)N1CCCCC1`, the activation in [1] is 88% (active); in test [10], 88% (active); in test [12], 87.7% (active); in test [15] it was 74.7% (active). The result in test [2], in test [3], in test [4], in test [5], in [6] and in test [7] was inactive. The outcome in test [8], in test [9], in [11], in [13], in test [14] and in test [16] was inactive.

As to `CCc1n[nH]c(CCN)n1`, the activation in test [1] was 178% (active); in [12], 48.7% (active). The result in test [2], in test [3], in [4], in [5], in [6] and in test [7] was inactive. Also, the outcome in [8], in [9], in test [10], in test [11], in test [13] and in test [14] was inactive. For the same compound, the outcome in test [15] and in [16] was inactive.

`O=[N+]([O-])c1ccc(N2CCNCC2)c(Cl)c1`: the result in test [1], in test [2], in test [5], in test [6], in test [7] and in test [8] was inactive. For the same compound, the call in [9], in test [10], in test [11], in test [13], in test [14] and in test [15] was inactive. Also, in [16], the result was inactive. Moreover, the potentiation in test [3] was 26% (active); in test [4], 28% (active). Also, the activation in [12] was 5.58% (active).

As for `COc1ccc2c(c1O)[C@]13CCN(C)[C@H](C2)[C@@H]1CCC(=O)C3`, the results for the activation in [1], in [2] and in test [10] were 82% (active), 99% (active) and 29.5% (active), respectively. For the same compound, the outcome in test [3], in test [4], in test [5], in test [6], in [7] and in test [8] was inactive. Also, the outcome in [12] and in [15] was inactive. The outcome in [9], in test [11], in test [13], in test [14] and in test [16] was “inactive [setting not given]” in each case.
